Measurements reported in PubChem BioAssay (NCI).
About 79,000 compounds went through this panel and 15% of them were active in at least one assay; those are over-represented in the sample as a whole. Activity calls are given as the source filed them. Cut-off read from the data, not from the text of the source: active = growth inhibition above about 70%; inactive = the rest.

Columns and labels:
[1] = NCI Yeast Anticancer Drug Screen. Data for the rad52 strain (AID 147);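 note: 0% = growth of vehicle-treated control cultures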; settings: S. cerevisiae rad52 mutant growth inhibition, hits give high values
Procedure, shortened: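 Compounds are applied to a genetically defined yeast strain lacking normal DNA damage repair, and inhibition of growth is expressed relative to cultures given vehicle only.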

[2] = NCI Yeast Anticancer Drug Screen. Data for the wt1 strain (AID 149);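 note: 0% = growth of vehicle-treated wt1 cultures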; settings: S. cerevisiae wt1 strain (SPY 50644) growth inhibition, hits give high values
Procedure, shortened: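 wt1 strain grown with compound or vehicle; inhibition taken from the growth difference.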

[3] = NCI Yeast Anticancer Drug Screen. Data for the rad50EPP+ strain (AID 151);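 note: 0% = growth of vehicle-treated control cultures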; settings: S. cerevisiae rad50 mutant strain, hits give high values
Procedure, shortened: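 Compounds were applied to the rad50EPP+ yeast strain, which bears a defined DNA repair alteration, and growth inhibition was determined relative to vehicle-treated cultures.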

[4] = NCI Yeast Anticancer Drug Screen. Data for the mgt1 strain (AID 153); settings: S. cerevisiae mgt1 mutant growth inhibition, hits give high values
Procedure, shortened: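 Strain: mgt1 yeast, one of a set carrying defined DNA damage repair or cell cycle control alterations. Compound-treated growth compared with vehicle.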

[5] = NCI Yeast Anticancer Drug Screen. Data for the rad50 strain (AID 155);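 note: 0% = growth of vehicle-only cultures of the same strain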; settings: S. cerevisiae rad50 strain growth inhibition, hits give high values
Procedure, shortened: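 DNA repair mutant yeast, compound exposure, growth read-out; inhibition is taken relative to vehicle.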

[6] = NCI Yeast Anticancer Drug Screen. Data for the mec2-1 strain (AID 157); settings: S. cerevisiae mec2-1 strain, hits give high values
Procedure, shortened: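 Strain: mec2-1 (DNA repair/cell cycle alteration). Compound exposure, then growth measured; inhibition expressed relative to vehicle.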

[7] = NCI Yeast Anticancer Drug Screen. Data for the rad14 strain (AID 159);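 note: 0% = growth of vehicle-treated control cultures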; settings: S. cerevisiae rad14 strain growth inhibition, hits give high values
Procedure, shortened: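 DNA repair-defective yeast, compound-exposed; % growth inhibition derived by comparison with vehicle-treated controls.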

[8] = NCI Yeast Anticancer Drug Screen. Data for the sgs1 mgt1 strain (AID 161);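 note: 0% = growth of cultures given vehicle only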; settings: S. cerevisiae sgs1 mgt1 strain, hits give high values
Procedure, shortened: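 Test agents were incubated with a DNA-repair-mutant yeast strain. Growth was then read and compared against vehicle-treated controls.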

[9] = NCI Yeast Anticancer Drug Screen. Data for the CLN2oe strain (AID 163);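 note: 0% = growth of vehicle-only control cultures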; settings: S. cerevisiae CLN2oe strain, hits give high values
Procedure, shortened: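 Growth of a genetically modified yeast strain is measured after compound exposure and compared with cultures given vehicle alone.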

[10] = NCI Yeast Anticancer Drug Screen. Data for the cln2 rad14 strain (AID 165);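 note: 0% = growth equal to vehicle treated cultures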; settings: S. cerevisiae cln2 rad14 strain, hits give high values
Procedure, shortened: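 Compounds are applied to the cln2 rad14 yeast strain, and growth is then compared with that of vehicle-treated cultures to give inhibition.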

[11] = NCI Yeast Anticancer Drug Screen. Data for the bub3 strain (AID 167); settings: S. cerevisiae bub3 mutant strain, hits give high values
Procedure, shortened: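 In this screen, a yeast mutant lacking normal mitotic checkpoint function is challenged with compound. Relative growth versus vehicle gives the inhibition value.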

[12] = NCI Yeast Anticancer Drug Screen. Data for the wt2 strain (AID 169);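 note: 0% = growth of vehicle-treated yeast cultures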; settings: S. cerevisiae wt2 strain growth inhibition, hits give high values
Procedure, shortened: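 This strain belongs to a panel of yeast strains with defined genetic alterations in DNA damage repair or cell cycle control. Compounds are applied, and growth inhibition is measured against vehicle-treated cultures.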

[13] = NCI Yeast Anticancer Drug Screen. Data for the sgs1 strain (AID 173);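 note: 0% = growth of vehicle-only control cultures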; settings: S. cerevisiae sgs1 mutant, hits give high values
Procedure, shortened: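 Growth of a yeast strain bearing a defined genetic alteration is measured after compound treatment. Inhibition is expressed relative to vehicle-only controls.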

[14] = NCI Yeast Anticancer Drug Screen. Data for the mlh1 rad18 strain (AID 175); settings: S. cerevisiae mlh1 rad18 strain growth inhibition, hits give high values
Procedure, shortened: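 Read-out is yeast growth inhibition, calculated against vehicle-only controls. The compound was applied to a strain engineered with DNA damage repair alterations.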

[15] = NCI Yeast Anticancer Drug Screen. Data for the rad18 strain (AID 177); settings: S. cerevisiae rad18 mutant growth inhibition, hits give high values
Procedure, shortened: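 Growth of the mutant yeast strain after compound exposure, normalised to vehicle-only cultures.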

[16] = at 5.0 µM (retest, dose inferred, filed as 0.5)
[17] = at 50.0 µM (retest, dose inferred, filed as 5.0)

Measured: growth inhibition

C/C(=N\Sc1ccccc1)c1ccccc1O
inactive: [1]; at 1.2 µM 1% | [1]; at 3.7 µM 4% | [1]; at 11.0 µM 2% | [1]; at 33.0 µM 21% | [2]; at 1.2 µM -3% | [2]; at 3.7 µM -4% | [2]; at 11.0 µM -4% | [2]; at 33.0 µM 4% | [2]; at 100.0 µM 64% | [3]; at 1.2 µM 3% | [3]; at 3.7 µM 5% | [3]; at 11.0 µM 9% | [3]; at 33.0 µM 35% | [4]; at 1.2 µM 2% | [4]; at 3.7 µM -2% | [4]; at 11.0 µM -1% | [4]; at 33.0 µM 8% | [4]; at 100.0 µM 62% | [5]; at 1.2 µM -3% | [5]; at 3.7 µM -4% | [5]; [16] -144% | [5]; at 11.0 µM 7% | [5]; at 33.0 µM 16% | [6]; at 1.2 µM -1% | [6]; at 3.7 µM 2% | [6]; [16] -48% | [6]; at 11.0 µM -11% | [6]; at 33.0 µM -1% | [6]; [17] -4% | [6]; at 50.0 µM 51.5% | [6]; at 100.0 µM 62% | [7]; at 1.2 µM -4% | [7]; at 3.7 µM -9% | [7]; at 11.0 µM -5% | [7]; at 33.0 µM 9% | [7]; at 100.0 µM 63% | [8]; [16] -63% | [8]; [17] 49% | [8]; at 50.0 µM 33.5% | [9]; at 1.2 µM 2% | [9]; at 3.7 µM -1% | [9]; at 11.0 µM 2% | [9]; at 33.0 µM 1% | [9]; at 100.0 µM 39% | [10]; [16] -59% | [10]; [17] -38% | [10]; at 50.0 µM 11.5% | [11]; at 1.2 µM 0% | [11]; at 3.7 µM 2% | [11]; [16] -62% | [11]; at 11.0 µM -1% | [11]; at 33.0 µM 5% | [11]; [17] 55% | [11]; at 50.0 µM 49.2% | [11]; at 100.0 µM 53% | [12]; at 1.2 µM 1% | [12]; at 3.7 µM 2% | [12]; at 11.0 µM 1% | [12]; at 33.0 µM 0% | [12]; at 100.0 µM 62% | [13]; at 1.2 µM 1% | [13]; at 3.7 µM 4% | [13]; at 11.0 µM 10% | [13]; at 33.0 µM 35% | [14]; [16] -115% | [14]; [17] 59% | [15]; at 1.2 µM -2% | [15]; at 3.7 µM 0% | [15]; at 11.0 µM 4% | [15]; at 33.0 µM 21%
active: [1]; at 100.0 µM 85% | [3]; at 100.0 µM 91% | [5]; [17] 71% | [5]; at 50.0 µM 79% | [5]; at 100.0 µM 90% | [13]; at 100.0 µM 91% | [14]; at 50.0 µM 94.2% | [15]; at 100.0 µM 90%
